Results from PubChem BioAssay (Tox21).
Inconclusive results are not listed. A call without a number means that no potency is given here. Active and inactive are the calls of the source. Unless noted, calls follow the shape of the dose curve; as a rule, active = well fitted cell-killing curve with a large enough effect in the repeat runs; inconclusive = weak or mixed curves, or effect the other way; inactive = no such curve, though single readings can be large or run the other way.

Molecular target: Progesterone receptor (Homo sapiens) (UniProt P06401)
Assay: qHTS assay to identify small molecule antagonists of the progesterone receptor (PR) signaling pathway (AID 1346795; active = well fitted inhibition curve with a large enough effect in the signal ratio in the repeat runs, not every such curve was filed as active; the % refers to the signal ratio)
Settings: PR-UAS-bla HEK293T, beta-lactamase FRET ratio, 16 h; series mostly up to 92.4 µM
Procedure, shortened: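 After 6 hr plating at 37C in 2% stripped-serum medium, PR-UAS-bla HEK293T cells got compounds, then 1 nM R5020. Sixteen hours later, LiveBLAzer substrate was applied for 2 hr at room temperature and fluorescence was recorded.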
Potency is read from the fitted curve at half-maximal effect.

Progesterone receptor (Homo sapiens), sequence (P06401 whole entry, looked up): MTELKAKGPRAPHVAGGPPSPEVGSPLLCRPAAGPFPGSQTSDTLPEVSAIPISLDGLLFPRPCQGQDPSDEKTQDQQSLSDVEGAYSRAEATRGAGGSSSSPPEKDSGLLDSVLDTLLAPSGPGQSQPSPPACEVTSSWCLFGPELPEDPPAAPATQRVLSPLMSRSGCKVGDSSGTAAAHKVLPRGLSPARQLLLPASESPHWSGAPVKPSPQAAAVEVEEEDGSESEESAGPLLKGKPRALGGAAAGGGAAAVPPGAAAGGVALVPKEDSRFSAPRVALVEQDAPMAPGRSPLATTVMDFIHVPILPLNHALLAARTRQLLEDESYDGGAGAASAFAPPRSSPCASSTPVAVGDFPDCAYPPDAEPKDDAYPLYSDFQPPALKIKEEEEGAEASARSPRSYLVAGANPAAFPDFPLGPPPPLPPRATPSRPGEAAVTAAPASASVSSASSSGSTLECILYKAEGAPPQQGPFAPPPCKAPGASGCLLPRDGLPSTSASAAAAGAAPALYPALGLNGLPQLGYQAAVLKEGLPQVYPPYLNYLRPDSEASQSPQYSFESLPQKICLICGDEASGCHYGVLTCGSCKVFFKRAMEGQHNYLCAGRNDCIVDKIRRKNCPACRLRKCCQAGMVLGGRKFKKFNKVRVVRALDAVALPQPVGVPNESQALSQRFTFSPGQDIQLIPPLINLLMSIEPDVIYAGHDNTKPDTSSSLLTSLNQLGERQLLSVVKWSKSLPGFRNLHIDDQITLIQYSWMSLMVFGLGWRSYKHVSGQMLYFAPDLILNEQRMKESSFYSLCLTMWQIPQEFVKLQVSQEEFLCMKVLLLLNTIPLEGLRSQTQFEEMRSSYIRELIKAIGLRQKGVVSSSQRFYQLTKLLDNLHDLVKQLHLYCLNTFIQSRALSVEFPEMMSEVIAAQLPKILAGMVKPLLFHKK

Row | Structure (SMILES) | Potency | activity change, negative = inhibition
1 | CCC(=O)O[C@]1(C(=O)CCl)[C@@H](C)C[C@H]2[C@@H]3CCC4=CC(=O)C=C[C@]4(C)[C@@]3(F)[C@@H](O)C[C@@]21C | inactive | 
2 | Nc1cccc(S(=O)(=O)c2cccc(N)c2)c1 | inactive | 
3 | O=CC1CC=CCC1 (stereo not given) | inactive | 
4 | CN(C)CCN(Cc1ccsc1)c1ccccn1 | inactive | 
5 | Brc1c2ccccc2c(Br)c2ccccc12 |  | 3.87% [at 8.39 µM] (inactive)
6 | COC(C)OC | inactive | 
7 | O=[N+]([O-])c1ccc(NCCO)c(OCCO)c1 | inactive | 
8 | CCCCCC[C@@H](O)C/C=C\CCCCCCCC(=O)OC | inactive | 
9 | COc1ccc2cccc(CCNC(C)=O)c2c1 | inactive | 
10 | OC(C#CCN1CCCC1)(c1ccccc1)c1ccccc1 | inactive | 
11 | CC(C)(C)Cl | inactive | 
12 | CCN(CC)CCNc1ccc(CNC=O)c2sc3ccc(OC)cc3c(=O)c12 | 43.3 µM (active) | 
13 | CCOC(=O)C(F)(F)F | inactive | 
14 | CC(=O)c1cccc([N+](=O)[O-])c1 | inactive | 
15 | COc1ccc(C(=O)N2CCN(CC(=O)N3CCOCC3)CC2)cc1 | inactive | 
16 | O=C(O)CNCC(=O)O |  | 1.55% [at 8.39 µM] (inactive)
17 | O=C(O)c1ccc(S(=O)(=O)O)cc1C(=O)O | inactive | 
18 | CCCn1cnc2c1c(=O)n(CCCCC(C)=O)c(=O)n2C | inactive | 

Row | Structure (SMILES) | Potency | activity change, negative = inhibition
19 | CCCCCCCCCCCC(=O)OC[C@@H](O)[C@H]1OC[C@H](OCCO)[C@H]1OCCO | inactive | 
20 | O=C1OC(CN2CCOCC2)CN1/N=C/c1ccc([N+](=O)[O-])o1 (stereo not given) | inactive | 
21 | Nc1ccc(N)c2c1C(=O)c1ccccc1C2=O | inactive | 
22 | CN(C)c1ccc(C(c2ccccc2)c2ccc(N(C)C)cc2)cc1 | 13.7 µM (active) | 
23 | OC[C@H]1O[C@@H](OCCc2ccc(O)cc2)[C@H](O)[C@@H](O)[C@@H]1O | inactive | 
24 | O=C(O)c1ccccc1Cl | inactive | 
25 | COC(=O)c1ccc(I)cc1S(=O)(=O)NC(=O)Nc1nc(C)nc(OC)n1 | inactive | 
26 | CN1CCN(C(c2ccccc2)c2ccccc2)CC1 | inactive | 
27 | C[Si](C)(CCCN)O[Si](C)(C)CCCN | inactive | 
28 | C=C(C)C(=O)OCCO | inactive | 
29 | COc1cc(Cl)ccc1Oc1ccc(Cl)cc1Cl | 8.39 µM (active) | 
30 | CCOC(=O)Cc1cccc2ccccc12 | inactive | 
31 | CCOc1ccc(O)cc1 | inactive | 
32 | O=C(O)c1ccc(-n2nc(-c3ccccc3O)nc2-c2ccccc2O)cc1 | 6.68 µM (active) | 
33 | O=C1[C@H]2CCCC[C@H]2C(=O)N1CCCCN1CCN(c2nsc3ccccc23)CC1 | inactive | 
34 | C[N+]1(C)CCC(OC(=O)C(O)(c2ccccc2)C2CCCC2)C1 (stereo not given) | inactive | 
35 | O=C(CS)Nc1ccccc1 | inactive | 

Test system: not listed separately
Assay: qHTS assay to identify small molecule antagonists of the progesterone receptor (PR) signaling pathway - cell viability counter screen (AID 1346798); also: nearly all actives have a fitted effect of over 50% in size
Settings: PR-UAS-bla HEK293T viability, CellTiter-Glo luminescence, 16 h; series mostly up to 92.4 µM
Procedure, shortened: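 Viability was determined by ATP-based luminescence (CellTiter-Glo) in PR-UAS-bla HEK293T cells cultured in 2% charcoal-stripped serum and incubated 16 hr with compounds under R5020 stimulation.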

Row | Structure (SMILES) | Potency | activity change, negative = cytotoxicity
36 | CCC(=O)O[C@]1(C(=O)CCl)[C@@H](C)C[C@H]2[C@@H]3CCC4=CC(=O)C=C[C@]4(C)[C@@]3(F)[C@@H](O)C[C@@]21C | inactive | 
37 | Nc1cccc(S(=O)(=O)c2cccc(N)c2)c1 | inactive | 
38 | O=CC1CC=CCC1 (stereo not given) | inactive | 
39 | CN(C)CCN(Cc1ccsc1)c1ccccn1 | inactive | 
40 | Brc1c2ccccc2c(Br)c2ccccc12 |  | 3.37% [at 8.39 µM] (inactive)
41 | COC(C)OC | inactive | 
42 | O=[N+]([O-])c1ccc(NCCO)c(OCCO)c1 | inactive | 
43 | CCCCCC[C@@H](O)C/C=C\CCCCCCCC(=O)OC | inactive | 
44 | COc1ccc2cccc(CCNC(C)=O)c2c1 | inactive | 
45 | OC(C#CCN1CCCC1)(c1ccccc1)c1ccccc1 | inactive | 
46 | CC(C)(C)Cl | inactive | 
47 | CCN(CC)CCNc1ccc(CNC=O)c2sc3ccc(OC)cc3c(=O)c12 | 24.3 µM (active) | 
48 | CCOC(=O)C(F)(F)F | inactive | 
49 | CC(=O)c1cccc([N+](=O)[O-])c1 | inactive | 
50 | COc1ccc(C(=O)N2CCN(CC(=O)N3CCOCC3)CC2)cc1 | inactive | 
51 | O=C(O)CNCC(=O)O |  | -2.59% [at 8.39 µM] (inactive)
52 | O=C(O)c1ccc(S(=O)(=O)O)cc1C(=O)O | inactive | 
53 | CCCn1cnc2c1c(=O)n(CCCCC(C)=O)c(=O)n2C | inactive | 

Row | Structure (SMILES) | Potency | activity change, negative = cytotoxicity
54 | CCCCCCCCCCCC(=O)OC[C@@H](O)[C@H]1OC[C@H](OCCO)[C@H]1OCCO | inactive | 
55 | O=C1OC(CN2CCOCC2)CN1/N=C/c1ccc([N+](=O)[O-])o1 (stereo not given) | inactive | 
56 | Nc1ccc(N)c2c1C(=O)c1ccccc1C2=O | 27.3 µM (active) | 
57 | CN(C)c1ccc(C(c2ccccc2)c2ccc(N(C)C)cc2)cc1 | inactive | 
58 | OC[C@H]1O[C@@H](OCCc2ccc(O)cc2)[C@H](O)[C@@H](O)[C@@H]1O | inactive | 
59 | O=C(O)c1ccccc1Cl | inactive | 
60 | COC(=O)c1ccc(I)cc1S(=O)(=O)NC(=O)Nc1nc(C)nc(OC)n1 | inactive | 
61 | CN1CCN(C(c2ccccc2)c2ccccc2)CC1 | inactive | 
62 | C[Si](C)(CCCN)O[Si](C)(C)CCCN | inactive | 
63 | C=C(C)C(=O)OCCO | inactive | 
64 | COc1cc(Cl)ccc1Oc1ccc(Cl)cc1Cl | inactive | 
65 | CCOC(=O)Cc1cccc2ccccc12 | inactive | 
66 | CCOc1ccc(O)cc1 | inactive | 
67 | O=C(O)c1ccc(-n2nc(-c3ccccc3O)nc2-c2ccccc2O)cc1 | inactive | 
68 | O=C1[C@H]2CCCC[C@H]2C(=O)N1CCCCN1CCN(c2nsc3ccccc23)CC1 | inactive | 
69 | C[N+]1(C)CCC(OC(=O)C(O)(c2ccccc2)C2CCCC2)C1 (stereo not given) | inactive | 
70 | O=C(CS)Nc1ccccc1 | inactive | 
